High-throughput results deposited in PubChem BioAssay by several laboratories.
Most compounds without a hit are left out; they make up all but 2.6% or so of the library.
TWEAK-Fn14 inh = TWEAK-Fn14 signaling inhibition; actives 2% (n = 360,000); TWEAK-stimulated Fn14 reporter cells, luciferase luminescence, 8 h; inhibition, % at 10 µM; in the data active = inhibition above about 50%
EWS-Fli inh = inhibitors of EWS/Fli oncoprotein transcriptional activity; inhibition, % at 12.6 µM; A673 NR0B1-luciferase reporter, viability-normalised; actives 0.67% (n = 350,000);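 active = mean inhibition of at least 50% after viability correction, with every replicate also passing that limit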;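 note: firefly luciferase signal divided by Alamar Blue viability fluorescence both relative to DMSO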
CF NFkB inh = inhibitors of cystic fibrosis induced NF-kB; inhibition, % at 5 µM; AID 588850; actives 0.86% (n = 360,000); KKLEB NF-kB-GFP reporter, PAF-induced, GFP fluorescence overnight;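 active = at least 50% inhibition at 5 µM, scaled per plate between neutral and stimulator controls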;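 note: PAF is a Pseudomonas aeruginosa culture filtrate used as stimulus; plate controls were PAF-stimulated DMSO wells for no effect and unstimulated DMSO wells for full effect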
LGR2 inh = blocks bursicon-induced cAMP signaling via Drosophila LGR2. HEK293 LGR2, CRE-luciferase, bursicon-stimulated, 4 h. inhibition, % at 9.99 µM. actives 0.35% (n = 380,000). AID 720647;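 active = drop in luminescence signal, shown as inhibition above about 50% in the replicate tests, limit read from the data, passing the limit was not always enough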;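 note: agonist challenge used bursicon conditioned medium at about half maximal strength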
KKLEB tox = counter-screen for CF NF-kB inhibitors: cytotoxicity; KKLEB CF airway cells viability, ATPlite luminescence, overnight; active compounds read low; cells stimulated with P. aeruginosa culture filtrate; activity change (cytotoxicity), % at 5 µM; actives 0.36% (n = 360,000);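 active = corrected activity change at or below -50% at 5 µM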
TROY NFkB inh = inhibitors of TROY-dependent NF-kB signaling; Q293 LMP1-TROYcd NF-kB luciferase reporter, 4 h; inhibition, % at 10 µM; actives 0.98% (n = 360,000); AID 1347056;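 active = compounds whose plate-normalised and pattern-corrected inhibition of the luciferase reporter signal at the single screening dose is 50% or more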
CF NFkB inh conf = CF NF-kB inhibition confirmation, single concentration. inhibition, % at 5 µM. shares compounds with CF NFkB inh. actives 64% (n = 1,300). AID 602472. KKLEB CF airway cells, PAF-induced NF-kB-GFP fluorescence, overnight; in the data active = inhibition above about 40%;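 note: stimulus PAF is a Pseudomonas aeruginosa filtrate and not platelet activating factor; plate controls were DMSO wells with stimulus for no effect and unstimulated DMSO wells for full effect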
The depositor's hits bear a star; ? = inconclusive; · = no result shown.

SMILES | TWEAK-Fn14 inh | EWS-Fli inh | CF NFkB inh | LGR2 inh | KKLEB tox | TROY NFkB inh | CF NFkB inh conf
Cc1ccccc1NC(=O)COC(=O)c1ccc(S(C)(=O)=O)c([N+](=O)[O-])c1 | 33.2 | 10.3 | 52.6* | 1.4 | -20.0 | 1.1 | 26.9
C[C@@H]1CN([C@H](C)CO)C(=O)Cc2cc(NC(=O)CCC(F)(F)F)ccc2O[C@H]1CN(C)CC1CC1 | · | -1.9 | · | -13.6 | · | · | ·
COc1ccc(-c2[nH]n(-c3ccc([N+](=O)[O-])cc3)c(=O)c2C=NCc2ccccc2)cc1 | -3.2 | 3.2 | 50.5* | 30.5 | -27.7 | 0.8 | 23.1
O=c1c(Cl)c(Cl)cnn1Cc1ccccc1Cl | · | 37.6 | · | -1.6 | · | · | ·
Cc1[nH]nc2c1-c1nc3ccccc3nc1C(C)(C)C2 | 45.5 | · | 51.4* | · | -13.9 | 32.9 | 54.3*
CN(Cc1ccccc1)c1ncnc(N)c1[N+](=O)[O-] | 34.2 | -6.5 | 66.8* | -12.2 | -8.8 | 27.1 | 60.9*
Nc1ncnc(Sc2ccccc2)c1[N+](=O)[O-] | 56.7* | -8.5 | 51.6* | · | -1.6 | 22.4 | 21.6
NC(=S)N1OC[C@@H]2COc3ccc4ccccc4c3[C@@H]21 | 32.9 | 22.7 | 72.2* | · | -36.3 | 27.6 | 54.9*
COC(=O)N1C(=O)[C@@](c2ccccc2)(C2CCCC2)N1C(=O)OC | 71.0* | · | 67.2* | · | -16.2 | 41.7 | 45.7*
Cc1sc2ncnc(N3CCC(C(=O)Nc4ccc(S(N)(=O)=O)cc4)CC3)c2c1C | 49.9 | 3.2 | 47.6 | 12.5 | -24.2 | 36.1 | ·
C[C@H]1CN([C@@H](C)CO)S(=O)(=O)c2ccc(C#Cc3ccncc3)cc2O[C@H]1CN(C)C(=O)C1CCCCC1 | · | 6.4 | · | -7.7 | · | · | ·
C[C@@H]1CN([C@@H](C)CO)C(=O)c2cc(NS(=O)(=O)c3cccs3)ccc2O[C@@H]1CN(C)Cc1ccc(Cl)c(Cl)c1 | · | -1.3 | · | -5.7 | · | · | ·
COCc1cn(CC[C@@H]2CC[C@@H](NC(=O)Nc3ccccc3)[C@H](CO)O2)nn1 | · | -0.1 | · | -2.5 | · | · | ·
Cc1noc(C)c1NC(=O)Nc1ccc2c(c1)C(=O)N([C@H](C)CO)C[C@@H](C)[C@H](CN(C)C)OCCCC[C@H](C)O2 | · | -3.1 | · | 4.2 | · | · | ·
O=C(c1ccc(O)c(Br)c1)c1cc(Br)ccc1O | 49.5 | -4.0 | 65.9* | 22.5 | 8.3 | 50.5* | 60.9*
CC(=O)Nc1cccc(NC(=O)Cc2cccs2)c1 | 7.6 | -1.1 | 10.2 | 1.5 | 0.8 | -5.2 | ·
Cc1ccccc1OCC(=O)NCC(=O)N/N=C/c1cccc([N+](=O)[O-])c1 | · | -15.8 | · | -20.1 | · | · | ·
CCCCCCNC(=O)O[C@H]1Cn2c(=O)ccc(=O)n2[C@@H]2CN(S(=O)(=O)c3ccc(C)cc3)C[C@]12O | 89.1* | 70.5* | 61.6* | 37.7 | -14.5 | 12.9 | 39.6
C=CC[C@]12CC=CC(=O)[C@@]1(O)O[C@H](c1ccc(OC)c(OC)c1)[C@H]2C | 65.5* | 8.5 | 62.2* | ? | -19.4 | -23.5 | 57.9*
O=C(Nc1ccc(NC(=O)c2ccccn2)cc1)C(=O)Nc1ccc2c(c1)OCCO2 | -36.0 | -19.3 | 55.4* | 11.2 | -47.1 | -5.3 | 11.4
CS(=O)(=O)c1ccc(C(=O)OCC(=O)Nc2cccnc2Cl)cc1[N+](=O)[O-] | 22.3 | · | 90.5* | 7.6 | -31.3 | 8.1 | 40.0
Cc1[nH]c2ccccc2c(=O)c1C(=O)/C=C/c1ccccc1 | 88.1* | 49.5 | 60.5* | 74.3* | -27.8 | 63.6* | 46.2*
COc1cccc(-c2ccc(C3[C@@H]4CN(C(=O)C5CCC5)C[C@H]3N4)cc2)c1 (stereo partly specified) | · | -6.5 | · | -1.8 | · | · | ·
CCOC(=O)Cc1nnc2c(Nc3ccc(Cl)cc3)nc3nonc3n12 | 35.8 | · | 50.7* | · | -20.9 | 52.3* | 59.3*
OCCN1CCN(c2ncnc3ccc(Br)cc23)CC1 | 48.6 | -9.5 | 53.1* | 18.5 | -8.8 | 27.4 | 67.0*
SMILES | TWEAK-Fn14 inh | EWS-Fli inh | CF NFkB inh | LGR2 inh | KKLEB tox | TROY NFkB inh | CF NFkB inh conf
O=C(Nc1ccccc1N1CCOCC1)c1cc(-c2ccco2)nc2ccccc12 | 25.2 | · | 75.3* | · | -12.8 | -26.5 | 86.5*
O=C(NCCc1c[nH]c2ccccc12)c1ccc([N+](=O)[O-])o1 | 39.0 | 13.6 | 70.1* | 13.1 | -8.4 | -4.3 | 42.7*
O=C(CCS(=O)(=O)c1ccccc1)N(CCCN1CCOCC1)c1nc2ccccc2s1 | 27.9 | -62.8 | 72.8* | -7.6 | -21.5 | -13.2 | 54.9*
Cc1cc(NC(=O)c2cc(-c3ccc(C)s3)nc3ccccc23)no1 | -29.1 | -15.7 | -43.9 | 16.4 | 1.4 | -22.2 | ·
COc1cccc(-c2ccc3ncnc(NCc4cc(C)cs4)c3c2)c1 | 77.3* | 1.3 | 71.4* | 17.0 | 3.8 | 42.4 | 78.0*
O=C(COC(=O)C1CCN(c2ccc(C(F)(F)F)cn2)CC1)Nc1cccc(F)c1 | -26.2 | 0.7 | 64.0* | -12.2 | -17.5 | -7.1 | 19.3
Nc1ccc2nc(SCC(=O)c3ccccc3)sc2c1 | -2.6 | -63.1 | -4.3 | -30.6 | 5.7 | 24.2 | ·
CCC(=O)Nc1ccc2c(c1)OC[C@@H](C)N(Cc1cncnc1)C[C@H](C)[C@H](OC)CN(C)C2=O | · | -4.1 | · | -4.2 | · | · | ·
O=C(N[C@H]1CC[C@@H](CCn2cc(-c3ccc(F)cc3)nn2)O[C@@H]1CO)c1cnccn1 | · | -2.8 | · | -6.9 | · | · | ·
CCCN(C)C[C@H]1Oc2cc(C#Cc3ccccc3F)ccc2S(=O)(=O)N([C@H](C)CO)C[C@@H]1C | · | 6.7 | · | 13.5 | · | · | ·
COc1ccc(NC(=O)Nc2ccc3c(c2)C(=O)N([C@@H](C)CO)C[C@@H](C)[C@@H](CN(C)C(=O)c2ccccc2)OCCCC[C@@H](C)O3)cc1 | · | -1.7 | · | -9.4 | · | · | ·
CO[C@@H]1CN(C)C(=O)c2ccc(NS(=O)(=O)c3ccccc3)cc2OC[C@H](C)NC[C@H]1C | · | 7.0 | · | -3.6 | · | · | ·
CC1=CC(C)(C)Nc2ccc(OC(=O)CCN3C(=O)c4ccccc4C3=O)cc21 | 96.1* | -7.2 | 71.0* | · | 5.2 | 26.0 | -23.9
Cc1ccc(NC(=S)N(CCCN2CCCC2)Cc2cccn2Cc2ccc(Cl)cc2)cc1C | 5.5 | 26.7 | 50.6* | 4.2 | -42.9 | -0.3 | 27.7
Cc1ccc(Nc2nc3nonc3[nH]c2=O)cc1Cl | 58.9* | -1.1 | 51.7* | 37.0 | -35.1 | 41.0 | 80.7*
CCCNC(=O)N1C[C@@H](C)[C@H](OC)CN(C)C(=O)c2cc(NC(=O)CC)ccc2OC[C@@H]1C | · | -0.8 | · | 9.3 | · | · | ·
CC(C)(CNC(=O)CO/N=C1/C=C2CCC3C(C(O)C[C@@]4(C)C3CC[C@]4(O)C(=O)CO)[C@@]2(C)CC1)C(O)C(=O)O (stereo partly specified) | -34.6 | -4.6 | 69.5* | 4.7 | 25.5 | 13.0 | 14.6
Cc1ccc(-c2ccc3c(c2)O[C@@H](CN(C)Cc2ccccn2)[C@@H](C)CN([C@@H](C)CO)S3(=O)=O)cc1 | · | 11.4 | · | 11.0 | · | · | ·
CC(=O)NC12CC3CC(C1)CC(C(=O)OCC(=O)c1cc(C)n(C)c1C)(C3)C2 | 0.5 | -28.8 | -0.1 | -15.6 | -5.1 | -20.2 | ·
CC12C=CC(=O)C=C1CCC1C3CCC(O)(C(=O)CO)C3(C)CC3OC312 (stereo unspecified) | 3.4 | 2.0 | -2.7 | · | 9.7 | 0.1 | ·
